35 molecules from PubChem BioAssay (NCATS) can be followed below.

Results filed as inconclusive are left out. Where a call stands in place of a potency, no number is given. A number with no mark means an inactive call. Activity calls are given as the source filed them. Calls come from the whole dose curve; as a rule, active = well fitted inhibition curve with a large enough effect; inconclusive = small, poorly fitted or top-dose-only effect; inactive = no such curve, though single readings can be large or run the other way.
Potency is the fitted concentration of half-maximal effect.

One test is described as follows: BET inhibitor-based combinations targeting novel dependencies in MECOM-rearranged (r) AML: MV-4-11 cell line (AID 2202233). Note: nearly all actives have a fitted effect of over 45% in size. Conditions: MV-4-11 AML viability, CellTiter-Glo luminescence, 48 h; series mostly up to 46 µM. In short, it runs like this: (§1)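 Cells were plated at 500 per well and exposed to each drug across an 11-point dose range for 48 hr at standard incubator conditions. Viability was read by CellTiter-Glo luminescence, and activity was expressed as AUC and per-cell-line Z-transformed AUC.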
`COC(=O)N(C)c1c(N)nc(-c2nn(Cc3ccccc3F)c3ncccc23)nc1N`: the Potency result was “inactive”.
Regarding `COc1cccc(Nc2c(C(N)=O)cnc3c(C)cc(S(=O)(=O)c4cccc(C(=O)N(C)C)c4)cc23)c1`, the Potency is 3.32 µM (active).
With `CC(C)(N)C(=O)N[C@H](COCc1ccccc1)C(=O)N1CCC2(CC1)CN(S(C)(=O)=O)c1ccccc12`, the Potency is 10.5 µM (active).
With `COc1ccc(-n2c(SCCCN3C(=O)c4cccc5cccc(c45)C3=O)nnc2-c2ccncc2)cc1`, the Potency result is “inactive”.
As to `COC(=O)Nc1nc2ccc(C(=O)c3ccc(F)cc3)cc2[nH]1`, the Potency was 0.742 µM (active).
Turning to `Cc1cccc(-c2nn3c(c2-c2ccnc4ccc(C(N)=O)cc24)CCC3)n1`, the Potency result was “inactive”.
The same measure, in the same setting: next, `COc1ccc(-n2nc(C(N)=O)c3c2C(=O)N(c2ccc(N4CCCCC4=O)cc2)CC3)cc1`: “inactive”.

A short description of a further test: BET inhibitor-based combinations targeting novel dependencies in MECOM-rearranged (r) AML: HNT-34 cell line (AID 2202234). Note: nearly all actives have a fitted effect of over 35% in size. Conditions: HNT-34 AML viability, CellTiter-Glo luminescence, 48 h; series mostly up to 46 µM. In a few lines: as §1
For `CCCCc1oc2ccc(NS(C)(=O)=O)cc2c1C(=O)c1ccc(OCCCN(CCCC)CCCC)cc1`, the Potency was 11.8 µM (active).
On to `Cn1cncc1C(N)(c1ccc(Cl)cc1)c1ccc2c(c1)c(-c1cccc(Cl)c1)cc(=O)n2C` (configuration not stated), for which the Potency was 0.263 µM (active).
On to `Clc1cccc(-n2nnnc2NCc2ccccc2Oc2ccccn2)c1Cl`, for which the Potency result was “inactive”.
Turning to `OC[C@H]1O[C@@H](Oc2cc(O)cc(/C=C/c3ccc(O)cc3)c2)[C@H](O)[C@@H](O)[C@@H]1O`, the Potency result is “inactive”.
For `C[C@H]1CN(C[C@H](Cc2ccccc2)C(=O)NCC(=O)O)CC[C@@]1(C)c1cccc(O)c1`, the Potency result is “inactive”.
In the case of `O=C(NCC(=O)N1CC[C@H](NC2CCC(O)(c3ccc(-c4ncccn4)cn3)CC2)C1)c1cccc(C(F)(F)F)c1` (some centres not stated), the Potency entry was “inactive”.
Same read-out and setting: next, `NS(=O)(=O)OC[C@@H]1C[C@@H](n2ccc3c(N[C@H]4CCc5ccccc54)ncnc32)C[C@@H]1O`: 0.372 µM (active); `COc1ccc2cc(OCC3(C(=O)O)CN(C(=O)c4ccc(F)cc4)C3)ccc2c1`: “inactive”.
For the molecule `CNC(=O)c1ccc(-c2cnc3ncc(Cc4ccc5ncccc5c4)n3n2)cc1F`, the Potency was 18.6 µM (active).
Regarding `COCCOc1ccc(N2CCN(CCn3ncc4c3nc(N)n3nc(-c5ccco5)nc43)CC2)cc1`, the Potency result is “inactive”.
As to `Cn1c(CNc2ccc(C(=N)N)cc2)nc2cc(C(=O)N(CCC(=O)O)c3ccccn3)ccc21`, the viability (% of control) is 104% [at 0.315 µM].
With `COc1cccc2c(NCc3ccccc3)nc(-n3c(N)nc4ccccc43)nc12`, the Potency was 3.72 µM (active).
As for `COc1cc2c(cc1OC)CN(CCc1ccc(NC(=O)c3cccc4c(=O)c5cccc(OC)c5[nH]c34)cc1)CC2`, the Potency entry was “inactive”.
On to `CC(C)OC(=O)C1=CN(C(=O)c2ccc(F)c(F)c2)CC(C)(C)c2c1[nH]c1ccccc21`, for which the Potency entry was “inactive”.
As for `Cc1nnc(C(C)C)n1C1CC2CCC(C1)N2CC[C@H](NC(=O)C1CCC(F)(F)CC1)c1ccccc1` (some centres not stated), the Potency result was “inactive”.

A short description of a further test: BET inhibitor-based combinations targeting novel dependencies in MECOM-rearranged (r) AML: UCSD-AML1 cell line (AID 2202235). Note: nearly all actives have a fitted effect of over 40% in size. Conditions: UCSD-AML1 AML cells viability, CellTiter-Glo, 48 h; series mostly up to 46 µM. In short, it runs like this: as §1
With `CCN(CCO)CCCC(C)Nc1ccnc2cc(Cl)ccc12` (configuration not stated), the viability (% of control) was 97.7% [at 5.12 µM].
In the case of `Cn1cncc1C(N)(c1ccc(Cl)cc1)c1ccc2c(c1)c(-c1cccc(Cl)c1)cc(=O)n2C` (configuration not stated), the Potency was 0.372 µM (active).
Regarding `CC(C)(C)c1cc(C(=O)O)c(NC(=O)Nc2ccc3[nH]ncc3c2)s1`, the Potency result is “inactive”.
On the same count and under the same terms, next, `CCC(CC)C(c1ccc(Nc2nc3ccccc3s2)cc1)n1cncn1` (configuration not stated): “inactive”; `COc1ccc(CCC(=O)Nc2nc3ccc(Cl)cc3s2)cc1OC`: “inactive”; `CNC(=O)c1cccc(-c2ccc3c(N4CCOC[C@@H]4C)nc(N4CCOC[C@@H]4C)nc3n2)c1`: 0.0661 µM (active).
As for `Clc1cccc(-n2nnnc2NCc2ccccc2Oc2ccccn2)c1Cl`, the Potency entry was “inactive”.
Consider `OC[C@H]1O[C@@H](Oc2cc(O)cc(/C=C/c3ccc(O)cc3)c2)[C@H](O)[C@@H](O)[C@@H]1O`, for which the Potency result was “inactive”.
With `C[C@H]1CN(C[C@H](Cc2ccccc2)C(=O)NCC(=O)O)CC[C@@]1(C)c1cccc(O)c1`, the Potency entry is “inactive”.
For the molecule `CC(C)(C)NC(=O)Nc1cccc(Nc2ncc(F)c(NC(C)(C)CO)n2)c1`, the Potency was 3.72 µM (active).
With `O=C(NCC(=O)N1CC[C@H](NC2CCC(O)(c3ccc(-c4ncccn4)cn3)CC2)C1)c1cccc(C(F)(F)F)c1` (some centres not stated), the Potency entry was “inactive”.
With `C[C@]12CC[C@H](O)CC1=CCC1C2CC[C@]2(C)C(n3cnc4ccccc43)=CCC12` (some centres not stated), the Potency result was “inactive”.
On to `NS(=O)(=O)OC[C@@H]1C[C@@H](n2ccc3c(N[C@H]4CCc5ccccc54)ncnc32)C[C@@H]1O`, for which the Potency was 0.59 µM (active).
As to `Cc1cc(-c2ncc(CC(=O)Nc3ccc(-c4cnccn4)cn3)cc2C)ccn1`, the Potency was 26.3 µM (active).
Take `COc1ccc2cc(OCC3(C(=O)O)CN(C(=O)c4ccc(F)cc4)C3)ccc2c1`: the Potency entry is “inactive”.
In the case of `COc1ccc(N(C)c2nc(C)nc3ccccc23)cc1`, the Potency is 0.0118 µM (active).
For the molecule `COc1ccc2c(OCc3nnc4ccc(-c5ccccc5)nn34)ccnc2c1`, the Potency entry is “inactive”.
Still for that read-out and setting: next, `Cc1cc(OCc2nnc(SC3CCCC3)n2-c2cccnc2)ccc1-c1ccc(S(C)(=O)=O)cc1`: 5.9 µM (active).
Still for that read-out and setting: next, `CNC(=O)c1ccc(-c2cnc3ncc(Cc4ccc5ncccc5c4)n3n2)cc1F`: “inactive”; `COCCOc1ccc(N2CCN(CCn3ncc4c3nc(N)n3nc(-c5ccco5)nc43)CC2)cc1`: “inactive”.
As to `CN1CC[C@@H](NC(=O)Nc2ccc(C#N)cc2)C[C@@H]1c1nc2ccccc2[nH]1`, the Potency result was “inactive”.
Consider `COc1cccc(Nc2c(C(N)=O)cnc3c(C)cc(S(=O)(=O)c4cccc(C(=O)N(C)C)c4)cc23)c1`, for which the Potency entry was “inactive”.
Take `COc1ccc(-n2c(SCCCN3C(=O)c4cccc5cccc(c45)C3=O)nnc2-c2ccncc2)cc1`: the Potency entry was “inactive”.
In the case of `COc1cccc2c(NCc3ccccc3)nc(-n3c(N)nc4ccccc43)nc12`, the Potency is 4.17 µM (active).
`COC(=O)Nc1nc2ccc(C(=O)c3ccc(F)cc3)cc2[nH]1`: the Potency is 0.468 µM (active).
`COc1cc2c(cc1OC)CN(CCc1ccc(NC(=O)c3cccc4c(=O)c5cccc(OC)c5[nH]c34)cc1)CC2`: the Potency entry is “inactive”.
The same measure, in the same setting: next, `Cc1cccc(-c2nn3c(c2-c2ccnc4ccc(C(N)=O)cc24)CCC3)n1`: “inactive”.
As to `CC(C)OC(=O)C1=CN(C(=O)c2ccc(F)c(F)c2)CC(C)(C)c2c1[nH]c1ccccc21`, the Potency entry was “inactive”.
With `CCCCNc1ncc(-c2ccc(CN3CCOCC3)cn2)c(NC2CCC(O)CC2)n1` (configuration not stated), the Potency is 8.11 µM (active).
On to `Cc1nnc(C(C)C)n1C1CC2CCC(C1)N2CC[C@H](NC(=O)C1CCC(F)(F)CC1)c1ccccc1` (some centres not stated), for which the Potency result is “inactive”.
